Shown are actives, neighbours in structure and some others; about 0.53% of the full set was active somewhere.
Mtb BioA inh: BioA (M. tuberculosis) enzyme inhibition. 0.096% of 360,000 active. purified M. tuberculosis BioA enzyme, plate reader. inhibition, % at 9.99 µM; in the data active = inhibition above about 40%
TcdB inh: TcdB glycohydrolase inhibition; P18177; TcdB glycohydrolase enzymatic assay, plate reader; inhibition, % at 9.99 µM; 0.24% of 350,000 active; AID 652162; in the data active = inhibition above about 10%
Target sequence (P18177 whole entry, looked up): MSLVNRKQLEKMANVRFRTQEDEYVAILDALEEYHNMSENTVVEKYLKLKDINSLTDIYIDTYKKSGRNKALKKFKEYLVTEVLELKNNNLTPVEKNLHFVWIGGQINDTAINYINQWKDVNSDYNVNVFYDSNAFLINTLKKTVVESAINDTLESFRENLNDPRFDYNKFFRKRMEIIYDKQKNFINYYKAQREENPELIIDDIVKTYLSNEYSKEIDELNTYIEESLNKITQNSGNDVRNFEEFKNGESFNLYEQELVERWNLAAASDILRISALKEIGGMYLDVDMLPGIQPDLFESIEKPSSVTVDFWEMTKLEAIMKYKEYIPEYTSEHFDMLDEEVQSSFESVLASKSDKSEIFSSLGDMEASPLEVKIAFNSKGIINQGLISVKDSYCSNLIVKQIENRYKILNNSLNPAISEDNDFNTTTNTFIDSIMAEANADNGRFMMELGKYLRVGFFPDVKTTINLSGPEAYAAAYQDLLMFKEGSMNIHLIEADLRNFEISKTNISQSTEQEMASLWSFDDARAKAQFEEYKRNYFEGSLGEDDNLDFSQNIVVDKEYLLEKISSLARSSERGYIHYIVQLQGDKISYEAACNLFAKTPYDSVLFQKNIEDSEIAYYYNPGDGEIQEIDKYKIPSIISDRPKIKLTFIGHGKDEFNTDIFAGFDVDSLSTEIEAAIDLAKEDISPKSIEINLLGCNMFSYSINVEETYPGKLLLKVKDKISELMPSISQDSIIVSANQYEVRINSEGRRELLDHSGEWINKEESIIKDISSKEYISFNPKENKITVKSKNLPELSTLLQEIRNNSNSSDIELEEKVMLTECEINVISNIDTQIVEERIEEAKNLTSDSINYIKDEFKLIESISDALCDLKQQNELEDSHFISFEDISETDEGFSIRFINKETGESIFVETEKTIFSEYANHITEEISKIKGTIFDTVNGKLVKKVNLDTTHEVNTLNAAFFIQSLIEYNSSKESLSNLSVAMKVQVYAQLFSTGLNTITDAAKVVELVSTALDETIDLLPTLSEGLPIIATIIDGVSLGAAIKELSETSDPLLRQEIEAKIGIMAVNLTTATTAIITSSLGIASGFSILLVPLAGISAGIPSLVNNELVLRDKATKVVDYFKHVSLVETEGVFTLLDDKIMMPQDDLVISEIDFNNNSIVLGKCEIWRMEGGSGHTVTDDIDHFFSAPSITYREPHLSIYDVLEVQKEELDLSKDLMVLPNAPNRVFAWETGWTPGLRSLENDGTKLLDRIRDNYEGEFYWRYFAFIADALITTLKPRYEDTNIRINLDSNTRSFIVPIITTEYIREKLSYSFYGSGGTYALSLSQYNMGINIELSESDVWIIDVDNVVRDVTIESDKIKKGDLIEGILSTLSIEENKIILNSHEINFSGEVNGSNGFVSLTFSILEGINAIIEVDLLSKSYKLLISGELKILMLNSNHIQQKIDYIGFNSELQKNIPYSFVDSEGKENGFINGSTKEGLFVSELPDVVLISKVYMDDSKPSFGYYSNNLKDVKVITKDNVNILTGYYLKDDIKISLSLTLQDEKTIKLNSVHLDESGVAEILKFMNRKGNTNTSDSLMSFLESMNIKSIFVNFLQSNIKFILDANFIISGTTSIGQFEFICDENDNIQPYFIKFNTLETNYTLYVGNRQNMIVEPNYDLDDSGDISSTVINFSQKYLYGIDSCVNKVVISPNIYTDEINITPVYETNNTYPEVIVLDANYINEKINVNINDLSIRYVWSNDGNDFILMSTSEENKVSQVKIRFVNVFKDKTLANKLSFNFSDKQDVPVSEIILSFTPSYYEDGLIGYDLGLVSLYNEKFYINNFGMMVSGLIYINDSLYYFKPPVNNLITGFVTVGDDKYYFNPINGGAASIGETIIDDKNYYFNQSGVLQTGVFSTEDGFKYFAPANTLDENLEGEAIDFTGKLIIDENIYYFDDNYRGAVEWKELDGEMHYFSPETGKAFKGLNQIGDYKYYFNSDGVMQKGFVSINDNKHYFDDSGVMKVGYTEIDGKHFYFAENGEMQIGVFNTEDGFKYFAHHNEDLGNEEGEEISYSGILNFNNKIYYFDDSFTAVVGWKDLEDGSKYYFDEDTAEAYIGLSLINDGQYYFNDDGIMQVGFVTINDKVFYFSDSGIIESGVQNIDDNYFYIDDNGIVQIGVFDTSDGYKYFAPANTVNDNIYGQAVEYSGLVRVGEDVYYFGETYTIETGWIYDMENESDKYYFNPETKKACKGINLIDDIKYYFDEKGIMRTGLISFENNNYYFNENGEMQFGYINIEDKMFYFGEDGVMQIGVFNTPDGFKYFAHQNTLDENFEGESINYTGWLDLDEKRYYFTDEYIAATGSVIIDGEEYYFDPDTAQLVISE
PrP UTR inh: suppresses PrP 5' UTR mRNA reporter expression; cell-based PrP 5' UTR mRNA reporter, plate reader; inhibition, % (no concentration beside the values); 0.35% of 340,000 active; AID 488862; in the data active = inhibition above about 52%; note: 0 = median of the neutral control wells
Yp Topo-I inh: blocks Yersinia pestis topoisomerase I activity; Y. pestis Topo-I cleavage product accumulation, plate reader; 0.064% of 360,000 active; AID 504884; activity, % at 10 µM; in the data active = activity above about 50%, passing the limit was not always enough
* = called active by the depositor; x = no result given; ! = not confirmed by another sample.

SMILES	Mtb BioA inh	TcdB inh	PrP UTR inh	Yp Topo-I inh
CN1c2ccc(-c3cccc(C#N)c3)cc2[C@H]2[C@H](CCN2C(=O)C2CC2)[C@@H]1CO	x	0	x	x
Cc1nn(Cc2c(Cl)cccc2Cl)c(C)c1NC(=O)CCCn1nc(C)c([N+](=O)[O-])c1C	x	x	-8	-4
O=C(c1ccccc1F)N1CCN(c2ccc([N+](=O)[O-])c3ncccc23)CC1	x	x	-12	2
CC(=O)c1ccc(N2CCN(c3ccc(C(N)=O)cc3[N+](=O)[O-])CC2)cc1	x	1	-24	7
CCOc1ccc(S(=O)(=O)NCc2ccccc2)cc1C(N)=O	x	6	-29	9
CCN(CC)S(=O)(=O)c1cccc(C(=O)NCCc2ccccc2)c1	-1	1	-58	7
O=c1onc(-c2ccccc2)n1Cc1ccc([N+](=O)[O-])cc1	1	10*	x	9
O=C(CNc1ccccc1C(=O)O)c1ccccc1	-1	0	-22	-1
CC1CC2C(C(O)CC3(C)C2CCC3(O)C(=O)CO)C2(C)C=CC(=O)C=C12 (configuration not stated)	x	0	-12	8
S=C(NCCCN1CCOCC1)Nc1ccc(Nc2ccccc2)cc1	0	5	-13	3
CCC(=O)Nc1ccc2c(c1)OC[C@@H](C)N(C(=O)NC(C)C)C[C@@H](C)[C@@H](OC)CN(C)C2=O	-2	18*	x	x
Cc1c(C(=O)O)cccc1-c1ccc(/C=N/Nc2ccc(Br)cc2)o1	57*	x	-31	-6
CC(C)NC(=O)N(C)C[C@@H]1Oc2ncc(-c3ccccc3F)cc2C(=O)N([C@H](C)CO)C[C@H]1C	x	0	x	x
S=C(NCCN1CCOCC1)Nc1ccc(Nc2ccccc2)cc1	2	31*	-10	3
Cc1csc(N=Nc2ccc(N(C)C)cc2)[n+]1[O-]	x	13*	x	-30
Cc1ccc(-c2nnc(OCCN3CCOCC3)c3ccccc23)cc1	17	x	-6	29
Cc1ccc(Cn2ccc(NC(=O)c3cc(-c4cccs4)on3)n2)cc1	0	x	-18	87*
O=c1[nH]c(/C=C\c2ccc(O)c(Cl)c2)nc(O)c1[N+](=O)[O-]	-5	12*	2	-3
O=c1c2ccccc2oc2ccc(NCCCN3CCOCC3)cc12	12	13*	-32	1
O=C(N1CCOCC1)[C@@]1(Cc2ccccc2)N=C(c2ccc(OCCCO)cc2)O[C@H]1c1ccccc1	1	0	x	x
O=C(NCc1cc(F)cc(F)c1)[C@@H]1[C@@H](CO)[C@@H]2Cn3c(cccc3=O)[C@H]1N2C(=O)c1cnccn1	1	1	x	x
CCCC(=O)Nc1sc2c(c1C(=O)Nc1ccccn1)CCCC2	-1	12*	-13	2
O=C(NC(=S)NCc1ccccc1)c1cccnc1	5	16*	-32	3
CCC(=O)Nc1ccc2c(c1)OC[C@@H](C)N(C(=O)NC(C)C)C[C@H](C)[C@@H](OC)CN(C)C2=O	-3	9	x	x
C[C@H]1C=C(C(=O)NCc2nc3ccccc3[nH]2)O[C@@H](OCc2ccc(CO)cc2)C1	3	11*!	-22	6
SMILES	Mtb BioA inh	TcdB inh	PrP UTR inh	Yp Topo-I inh
C[C@@H]1CCCCO[C@H](CN(C)C(=O)Nc2ccccc2)[C@@H](C)CN([C@H](C)CO)C(=O)c2cc(NS(C)(=O)=O)ccc2O1	-2	0	x	x
C/C(=N\Nc1ccc([N+](=O)[O-])cc1)c1cccc(N)c1	0	15*	-41	-23
CCOC(=O)c1nnn(-c2nonc2N)c1-c1ccccc1Cl	x	16*	-15	-2
CC(C)N1CCc2c(sc(NC(=O)c3ccc([N+](=O)[O-])o3)c2C(N)=O)C1	6	1	95*	-8
CCC(=NCCC(c1ccccc1)c1ccccc1)c1c(O)[nH]c(=O)[nH]c1=O	-1	x	-6	66*
CCCC(=O)Nc1ccc2c(c1)OC[C@@H](C)N(C(=O)c1ccccn1)C[C@@H](C)[C@@H](OC)CN(C)C2=O	0	-6	x	x
N#Cc1ccc(-c2ccc3c(c2)[C@@H]2[C@@H](CCN2C(=O)C2CCC2)[C@H](CO)N3)cc1	x	0	x	x
O=C(NCC[C@@H]1CC[C@H](NS(=O)(=O)c2ccccc2F)[C@@H](CO)O1)c1ccc(F)cc1	1	-1	x	x
CN(C)CC(=O)Nc1ccc2c(c1)[C@@H]1C[C@H](CC(=O)NC3CCCCC3)O[C@@H](CO)[C@@H]1O2	-3	-2	x	x
COc1ccccc1Nc1nnc(SCc2cc(=O)n3ccsc3n2)s1	-1	15*	-24	9
COc1ccc(Cl)cc1NC(=O)CSc1nnc(-c2ccco2)o1	2	19*	-4	4
COc1ccccc1-n1c(SCC(=O)O)nc2c(sc(=S)n2-c2ccc(Cl)c(C)c2)c1=O	1	13*	10	0
CCCN1C[C@@H](C)[C@@H](OC)CN(C)C(=O)c2ccc(NC(=O)c3cnccn3)cc2OC[C@H]1C	4	0	x	x
O=C(CC(=O)c1ccncc1)c1ccccc1	x	0	-8	0
O=Cc1ccccc1-n1cncn1	0	1	80*	-1
O=c1ccc2cc(O)c(O)cc2o1	0	13*	-27	-2
C[C@@H]1CN([C@@H](C)CO)S(=O)(=O)c2ccc(C#Cc3ccc(F)cc3)cc2O[C@H]1CN(C)C(=O)CN(C)C	1	2	x	x
CSc1ccc(CN(C)C(=O)c2cc(=O)c3ccccc3o2)cc1	1	1	-11	28
Cc1onc(-c2ccccc2)c1C(=O)N(Cc1ccco1)Cc1cccs1	x	16*	-2	42
CC[C@H](C)[C@@H]1NC(=O)c2cc([N+](=O)[O-])cc(I)c2NCC[C@@H](C(N)=O)NC(=O)[C@H](CCCN=C(N)N)NC1=O	x	10*	x	x
Cc1ccc(-c2cnc3c(c2)C(=O)N([C@@H](C)CO)C[C@H](C)[C@H](CN(C)CC2CCOCC2)O3)cc1	-1	1	x	x
COc1ccc(NC(=O)c2cc([N+](=O)[O-])ccc2O)cc1	x	9	87*	9
CC(C)CNC(=O)C(=O)NCC1CCCN1S(=O)(=O)c1cccs1 (configuration not stated)	-1	13*	-14	-4
CC1=C([C@H](O)c2ccccc2)[C@H](CO)n2c(=O)n(-c3ccccc3)c(=O)n2C1	x	1	x	x
CC(=O)Nc1ccc(OC(=O)Oc2ccc(NC(C)=O)cc2)cc1	-1	11*	4	-4
SMILES	Mtb BioA inh	TcdB inh	PrP UTR inh	Yp Topo-I inh
C[n+]1c(/C=C/c2ccc(O)cc2)ccc2ccccc21	3	2	-28	-30
CCCC(C(=O)NC1CCCC1)N(Cc1ccc2c(c1)OCO2)C(=O)c1snc(C(N)=O)c1N (configuration not stated)	-1	x	-16	20
C[C@@H]1CN([C@@H](C)CO)C(=O)c2cc(C#C[C@@H](C)O)cnc2O[C@H]1CN(C)C(=O)CN1CCOCC1	7	-1	x	x
COc1ccc(S(=O)(=O)N(C)C[C@H]2Oc3c(NC(=O)c4ccc(-c5nccs5)cc4)cccc3C(=O)N([C@@H](C)CO)C[C@H]2C)cc1	-3	0	x	x
CCOc1ccccc1-n1c(=S)sc2c(=O)n(-c3ccc(F)cc3)c(SCC(=O)O)nc21	-1	20*	-22	4
CC(Oc1ccc(Cl)cc1Cl)C(=O)Nc1ccc(O)cc1 (configuration not stated)	x	14*	-14	-11
O=C(Nc1ccc(O)cc1)C1CCCN1S(=O)(=O)c1ccc(F)cc1 (configuration not stated)	-2	10*	3	-2

Screens deposited in PubChem BioAssay by Broad Institute.
